In test [1] the target is Cellular tumor antigen p53 (Homo sapiens) (UniProt P04637). Briefly: Primary qHTS for small molecule compounds that upregulate eGFP-tagged delta133p53alpha (in N-terminal) cells. (AID 2060322). Also: nearly all actives have a fitted effect of over 75% in size. Also: potency is read from the fitted curve at half-maximal effect.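 As to activation: cells pre-induced with doxycycline then dosed without doxycycline; series mostly up to about 56 µM; 0% = DMSO vehicle and 100% = reference activator.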 To be noted: NCI-H358 eGFP-delta133p53alpha fluorescence, 24 h; activation: stronger effect = higher value. The gist of the method: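 NCI-H358 cells pre-induced 24 h with 10 ng/ml doxycycline for eGFP-delta133p53alpha, plated dox-free and exposed 24 h at 37C to titrated compounds. Fixed, Hoechst-stained; gated GFP peak intensity by laser scanning cytometry, normalized to DMSO (0%) and 57.5 uM 5-azacytidine (100%).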

The target of test [2] is Aldehyde dehydrogenase, mitochondrial (Homo sapiens) (UniProt P05091). Briefly: qHTS for Inhibitors of the Aldehyde Dehydrogenase Family (ALDH2) Primary screen (AID 2061308).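 Also: plate controls were vehicle for no effect and reference inhibitor for full effect; nearly all actives have a fitted effect of over 55% in size.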 A general note: Quantitative high-throughput screening tests each substance at several concentrations.
In test [3] the target is Retinaldehyde dehydrogenase 3 (Homo sapiens) (UniProt P47895). Briefly: qHTS for Inhibitors of the Aldehyde Dehydrogenase Family (ALDH1A3) Validation screen (AID 2061312). Also: % is scaled to controls: 0 for no effect and ±100 for the full control effect; nearly all actives have a fitted effect of over 45% in size.
For test [4] the target is unchanged. Briefly: qHTS for Inhibitors of the Aldehyde Dehydrogenase Family (ALDH1A3) Primary screen (AID 2061315).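 Also: plate controls were DMSO vehicle for no effect and reference inhibitor for full effect.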

Values joined by “and” are separate entries in the source; they are usually repeats but may differ in a detail not shown here. Equal values may be shown once. Inconclusive results are not listed. Values without a mark were called inactive. Active and inactive are the calls of the source. Calls follow the shape of the dose curve; as a rule, active = well fitted curve in the direction sought with a large enough effect; inconclusive = small, poorly fitted or top-dose-only effect, or another doubt; inactive = no such curve, though single readings can be large; an effect the other way counts as inactive or inconclusive. Square brackets hold non-standard residues; d marks the D form. Peptide text beside a SMILES is read from it. pGlu = O=C1CC[C@@H](C(=O)O)N1; Thz = O=C(O)[C@@H]1CSCN1

Chain of Cellular tumor antigen p53 (Homo sapiens) (P04637 whole entry, looked up): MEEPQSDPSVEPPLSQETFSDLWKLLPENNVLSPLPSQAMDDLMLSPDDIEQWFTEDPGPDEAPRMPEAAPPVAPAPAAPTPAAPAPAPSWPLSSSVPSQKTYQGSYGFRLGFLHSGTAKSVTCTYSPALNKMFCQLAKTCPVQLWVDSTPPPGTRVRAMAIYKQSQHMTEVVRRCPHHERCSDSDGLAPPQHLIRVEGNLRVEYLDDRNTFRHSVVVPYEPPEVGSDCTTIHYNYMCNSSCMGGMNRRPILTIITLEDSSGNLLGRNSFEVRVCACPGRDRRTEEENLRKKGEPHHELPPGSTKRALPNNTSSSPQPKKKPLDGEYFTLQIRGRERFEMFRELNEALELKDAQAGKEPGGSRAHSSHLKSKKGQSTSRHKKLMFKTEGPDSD

As to `COc1ccc(-c2csc(NC(=O)[C@H]3CCCCN3S(=O)(=O)c3ccc(C)cc3)n2)cc1`, in test [1], the activation is -8.59%. Moreover, the Potency entry in test [2], in test [3] and in test [4] was “inactive” each time.
For `Cc1cccc2c1CC[C@H](CN1CCC(c3c(Cl)cccc3Cl)CC1)C[C@@H]2O`, the activation in test [1] is 11.9% and -7.16%. Further, the Potency result in test [2], in test [3] and in test [4] was “inactive” in each case.
As for `CCN(CC)C(=O)Nc1ccc(OCC(O)CNC(C)(C)C)c(C(C)=O)c1` (stereo not given), the activation in test [1] was -6.69% and 4.3%. In addition, the Potency entry in test [2], in test [3] and in test [4] was “inactive” throughout.
As for `Cn1c2ccc(NC(=O)c3ccccc3)cc2c(=O)n2nc(C(=O)O)cc12`, in test [1], the activation is 8.59%. Besides, the Potency entry in test [2], in test [3] and in test [4] was “inactive” in each case.
On to `O=C(O)[C@H](Cc1ccccc1)Oc1ccc(-c2ccccc2)cc1`, for which the activation in test [1] was -3.34%. The Potency result in test [2], in test [3] and in test [4] was “inactive” each time.
For `O=C(COc1ccc(C(=O)c2ccccc2)cc1)NC1CCN(Cc2ccccc2)CC1`, the activation in test [1] is -6.68%. In addition, the Potency result in test [2], in test [3] and in test [4] was “inactive” each time.
Consider `CCCCCCOc1cc2c(cc1N(C)c1ncc(C(=O)O)cn1)C(C)(C)CCC2(C)C`, for which the activation in test [1] was -3.82%. Further, the Potency entry in test [2], in test [3] and in test [4] was “inactive” in each case.
As for `O=[N+]([O-])c1cn2c(n1)OCC(OCc1ccc(OC(F)(F)F)cc1)C2` (stereo not given), the activation in test [1] was -10%. The Potency entry in test [2], in test [3] and in test [4] was “inactive” in each case.
Consider `Cc1nc2ccccc2c(-c2ccc3c4c(ccnc24)CCO3)c1[C@H](OC(C)(C)C)C(=O)O`, for which the activation in test [1] is 0.955%. In addition, the Potency result in test [2], in test [3] and in test [4] was “inactive” each time.
As to `O=C1CC[C@@H](C(=O)N2CSC[C@H]2C(=O)O)N1` ([pGlu]-[Thz]-OH), in test [1], the activation was 1.43%. Also, the Potency result in test [2], in test [3] and in test [4] was “inactive” in each case.
Turning to `CCN=C1N[C@@H]2[C@@H](O)[C@H](O)[C@@H](CO)O[C@@H]2S1`, in test [1], the activation was 1.43%. Further, the Potency result in test [2], in test [3] and in test [4] was “inactive” throughout.
In the case of `O=C(Nc1ccc(C(F)(F)F)cn1)N1CCN(c2ncccc2C(F)(F)F)CC1`, the activation in test [1] is -3.34%. Besides, the Potency entry in test [2], in test [3] and in test [4] was “inactive” in each case.
With `Cc1cc(-c2nc(-c3ccc(OC(F)(F)F)cc3)no2)nn1Cc1ccnc(N2CCN(C3CC3)CC2)c1`, in test [1], the activation is -0.955%. In addition, the Potency result in test [2], in test [3] and in test [4] was “inactive” in each case.
For the molecule `Cc1nc2cc(-c3cc(F)cc(C#N)c3)ccc2s1`, the activation in test [1] is -1.91%. Also, the Potency result in test [2], in test [3] and in test [4] was “inactive” throughout.
Regarding `O=C(NCc1ccc(F)cc1)C(=O)c1c[nH]c2ccccc12`, in test [1], the activation is 5.73%. Further, the Potency entry in test [2], in test [3] and in test [4] was “inactive” throughout.
For the molecule `CNc1ccc([N+](=O)[O-])c(Nc2ccc3[nH]ncc3c2)n1`, the Potency in test [1] is 10.7 µM (active). The Potency result in test [2], in test [3] and in test [4] was “inactive” throughout.
Take `CCCC1(c2ccccc2)NC(=O)N(CC(=O)N(C)Cc2c(F)cccc2Cl)C1=O` (stereo not given): the activation in test [1] was 4.3%. Besides, the Potency entry in test [2], in test [3] and in test [4] was “inactive” each time.
Regarding `Clc1ccccc1CNCC1CCC(CNCc2ccccc2Cl)CC1` (stereo not given), the activation in test [1] is 29.6%. In addition, the Potency result in test [2], in test [3] and in test [4] was “inactive” throughout.
Turning to `CC(F)(F)CN1CCOc2c(nn(-c3ccccc3Cl)c2-c2ccc(Cl)cc2)C1=O`, the activation in test [1] is 10%. The Potency result in test [2], in test [3] and in test [4] was “inactive” each time.
On to `CNCCCC1(c2ccccc2)OC(C)(C)c2ccccc21` (stereo not given), for which the activation in test [1] was -11.9%. The Potency entry in test [2], in test [3] and in test [4] was “inactive” throughout.
Consider `COc1cc(Nc2nc3c(s2)CCCC3c2ccc(F)cc2)ccc1-n1cnc(C)c1` (stereo not given), for which, in test [1], the activation was -13.4%. In addition, the Potency entry in test [2], in test [3] and in test [4] was “inactive” throughout.
For `O=C(Nc1cc(-c2ccccc2)nn1-c1ccccc1)c1ccc([N+](=O)[O-])cc1`, the activation in test [1] is -11%. Also, the Potency entry in test [2], in test [3] and in test [4] was “inactive” in each case.
Consider `Cc1c(C(=O)Nc2ccc(N3CC(C)OC(C)C3)nc2)cccc1-c1ccc(OC(F)(F)F)cc1` (stereo not given), for which the activation in test [1] was 20%. For the same molecule, the Potency entry in test [2], in test [3] and in test [4] was “inactive” throughout.
Regarding `O=c1cc(OCc2ccc(F)cc2)ccn1-c1ccc(OCCN2CCCC2)cc1`, the activation in test [1] is -0.955%. The Potency entry in test [2], in test [3] and in test [4] was “inactive” throughout.
Turning to `CC(C)(C[C@@](O)(Cc1cc2ccncc2[nH]1)C(F)(F)F)c1cc(F)ccc1O`, in test [1], the activation was 13.4%. For the same molecule, the Potency entry in test [2], in test [3] and in test [4] was “inactive” each time.
For the molecule `CC[C@H]1CN(c2nc(N)c(C(N)=O)nc2Cl)CCN1C1CCN(Cc2ccc(Cl)cc2)CC1`, in test [1], the activation is 3.34%. Also, the Potency result in test [2], in test [3] and in test [4] was “inactive” in each case.
`COc1ccccc1Oc1ccc(N(Cc2cccnc2)S(=O)(=O)CC(F)(F)F)cc1`: the activation in test [1] is -6.21%. The Potency result in test [2], in test [3] and in test [4] was “inactive” in each case.
Turning to `CNC(=O)c1ccc2cc([C@@]3(O)CCn4cncc43)ccc2c1`, the activation in test [1] was -9.55%. Besides, the Potency entry in test [2], in test [3] and in test [4] was “inactive” throughout.
Turning to `O=C(CCCN1CCN(c2ccccn2)CC1)c1ccc(F)cc1`, the activation in test [1] was -3.82%. In addition, the Potency entry in test [2], in test [3] and in test [4] was “inactive” throughout.
On to `CCC1(O)CC2c3cc(OC)c(OC)cc3CCN2CC1CC(C)C` (stereo not given), for which the activation in test [1] is 3.82%. Also, the Potency entry in test [2], in test [3] and in test [4] was “inactive” throughout.
